# According to PubChem BioAssay (EPA / NIEHS):
# Records with an inconclusive call do not appear. Active and inactive are the calls of the source. How the source made its calls, unless noted: active means hit-call score of the fitted dose curve at least 0.9, where 1 is the maximum; inactive means score below 0.9.
# Columns and labels:
# [1] = CCTE_Shafer_MEA_dev_firing_rate_mean: CCTE's Neural Network Formation Assay for Mean Firing Rate, Shafer Lab (AID 2284031)
# In short: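 Rat primary cortical neurons were seeded on multielectrode arrays and treated from plating through day 12, with redosing at each feed. Spontaneous spiking was recorded four times; mean firing rate AUC was fitted downward against DMSO.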
# [2] = CCTE_Shafer_MEA_dev_per_burst_spike_percent: CCTE's Neural Network Formation Assay for Percent of Spikes in a Burst, Shafer Lab (AID 2284032)
# In short: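 Rat primary cortical neurons on 16-electrode MEA wells, dosed from plating day 0 for 12 days with renewal on DIV 5 and 9; spikes-in-bursts percentage averaged over bursting electrodes, collapsed as AUC across days 5, 7, 9, 12; loss direction versus DMSO.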
# [3] = CCTE_Shafer_MEA_dev_active_electrodes_number: CCTE's Neural Network Formation Assay for Number of Active Electrodes, Shafer Lab (AID 2284040; active means hit-call score of the fitted dose curve at least 0.9, where 1 is the maximum)
# In short: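 Primary rat cortical neurons on 16-electrode MEA wells, exposed from day 0 through day 12 with compound renewed at DIV 5 and 9 feeds. Active electrodes (mean firing ≥5 spikes/min) counted at DIV 5, 7, 9, 12; trapezoidal AUC across days, loss-of-signal versus DMSO.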
# [4] = CCTE_Shafer_MEA_dev_burst_rate: CCTE's Neural Network Formation Assay for Burst Rate, Shafer Lab (AID 2284042)
# In short: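 Rat primary cortical cultures on PEI/laminin MEA; compound from plating, re-dosed at DIV 5, 9 media change. Single-electrode bursts/recording length, well mean of active electrodes; AUC over DIV 5–12 recordings; loss-of-signal vs DMSO.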
# [5] = CCTE_Shafer_MEA_dev_bursting_electrodes_number: CCTE's Neural Network Formation Assay for Number of Bursting Electrodes, Shafer Lab (AID 2284043; active means hit-call score of the fitted dose curve at least 0.9, where 1 is the maximum)
# In short: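 Primary rat cortical neurons were cultured on PEI-coated 48-well MEA plates (16 electrodes/well) and exposed from plating through day 12, with compound renewed at feeds on DIV 5 and 9. Electrodes bursting ≥1 per 2 min were counted on DIV 5, 7, 9, 12; trapezoidal AUC taken.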
# [6] = CCTE_Shafer_MEA_dev_per_burst_interspike_interval: CCTE's Neural Network Formation Assay for Burst Interspike Interval, Shafer Lab (AID 2284044)
# In short: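 Readout is the average time between spikes inside single-electrode bursts, taken as a well mean across bursting electrodes. Cortical neurons from rat developed networks on MEA plates under continuous 12-day exposure; recordings on days 5, 7, 9 and 12 were integrated by trapezoidal AUC.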
# [7] = CCTE_Shafer_MEA_dev_interburst_interval_mean: CCTE's Neural Network Formation Assay for Mean Interburst Interval, Shafer Lab (AID 2284046);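 further: well-mean interburst interval of bursting electrodes as AUC over four recording days; curve fitted for decrease in interburst interval relative to DMSO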
# In short: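 Rat cortical neurons, 1.5 x 10^5 cells/well, 48-well MEA; compound from day 0 through DIV 12, media and treatment renewed DIV 5/9. Recordings DIV 5, 7, 9, 12; well-mean interburst interval → trapezoidal AUC, loss direction vs DMSO.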
# [8] = CCTE_Shafer_MEA_dev_inter_network_spike_interval_mean: CCTE's Neural Network Formation Assay for Mean Inter-network Spike Interval, Shafer Lab (AID 2284047)
# In short: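 Primary rat cortical neurons on PEI-coated 48-well MEAs (16 electrodes/well) were exposed from plating day 0 to DIV 12, with dosing renewed at DIV 5 and 9. Recordings at DIV 5, 7, 9, 12 were collapsed by trapezoidal AUC, loss-of-signal fit vs DMSO.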
# [9] = CCTE_Shafer_MEA_dev_network_spike_number: CCTE's Neural Network Formation Assay for Number of Network Spikes, Shafer Lab (AID 2284048)
# In short: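 Primary rat cortical neurons were seeded at 1.5 x 10^5 cells/well on PEI-coated 16-electrode MEA wells with laminin, exposed from plating day 0, compound renewed at DIV 5 and 9. Network spikes were recorded on days 5, 7, 9, 12 and summarized as trapezoidal AUC versus DMSO.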
# [10] = CCTE_Shafer_MEA_dev_network_spike_peak: CCTE's Neural Network Formation Assay for Mean Number of Electrodes in Network Spike, Shafer Lab (AID 2284049)
# In short: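 Continuous 12-day exposure of rat cortical cultures, starting at plating, on MEA plates. Endpoint: electrodes participating in network-spike peaks, AUC across DIV 5–12, DMSO as negative control.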
# [11] = CCTE_Shafer_MEA_dev_network_spike_duration_std: CCTE's Neural Network Formation Assay for Standard Deviation of Network Spike Duration, Shafer Lab (AID 2284052);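 further: area under curve of spike duration SD across recording days 5 to 12; hits are decreases in network spike duration SD versus DMSO vehicle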
# In short: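 Rat cortical cultures, 1.5 x 10^5 cells/well, exposed continuously from plating to DIV 12 with media/compound renewal at DIV 5, 9. Spontaneous activity recorded DIV 5/7/9/12, AxIS adaptive spike detector; AUC across days; negative direction vs DMSO.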
# [12] = CCTE_Shafer_MEA_dev_per_network_spike_spike_number_mean: CCTE's Neural Network Formation Assay for Mean Number of Spikes in a Network Spike, Shafer Lab (AID 2284053)
# In short: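 Rat cortical primary cultures on 48-well MEA; compound from day 0, re-dosed with full media change DIV 5, 9. Recorded DIV 5, 7, 9, 12; spikes in 0.05 s window at network-spike peak ÷ total network spikes; AUC; loss vs DMSO.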
# [13] = CCTE_Shafer_MEA_dev_per_network_spike_spike_percent: CCTE's Neural Network Formation Assay for Percent of Spikes in a Network Spike, Shafer Lab (AID 2284054)
# In short: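 Primary rat cortical neurons on 16-electrode MEA wells (PEI-coated, laminin at plating), exposed from day 0 with renewal at DIV 5 and 9; spikes within 0.05 s of network-spike peaks over total spikes, AUC across days 5, 7, 9, 12.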
# [14] = UKN5_HCS_SBAD2_cell_viability: Viability Assessment in the University of Konstanz (UKN) Leist Lab Neurite Outgrowth Assay in human iPSC-derived immature Dorsal Root Ganglia Neurons (UKN5) (AID 2284056)
# In short: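 iPSC-derived immature peripheral neurons (SBAD2) seeded on Matrigel with CHIR99021, SU5402 and DAPT, dosed 1 h later for 24 h. Viability from Hoechst H-33342 and calcein-AM live staining, high-content imaging; bidirectional fit versus DMSO.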
# [15] = CCTE_Shafer_MEA_dev_LDH: CCTE's Lactate Dehydrogenase Assay for Cytotoxicity in the Neural Network Formation Assay, Shafer Lab (AID 2284068; active means hit-call score of the fitted dose curve at least 0.9, where 1 is the maximum;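 further: exposure for twelve days from plating with re-dosing on DIV 5 and 9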)
# In short: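 Rat cortical primary neurons, MEA culture; dosing day 0–12, full medium plus compound exchange DIV 5, 9. Read-out: LDH enzyme activity, spectrophotometric. DMSO = negative control/baseline; signal loss → cytotoxicity.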
# [16] = UKN5_HCS_SBAD2_neurite_outgrowth: University of Konstanz (UKN) Leist Lab Neurite Outgrowth Assay in human iPSC-derived immature Dorsal Root Ganglia Neurons (UKN5) (AID 2284070); settings: actives raise or lower the signal
# In short: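 Read-out: calcein-AM-stained neurite area by high-content imaging, Hoechst H-33342 for viability, after 24 h exposure of iPSC-derived immature dorsal root ganglia neurons. Activity fitted in both directions relative to DMSO baseline.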
# [17] = CCTE_Shafer_MEA_dev_AB: CCTE's Alamar Blue Assay for Cytotoxicity in the Neural Network Formation Assay, Shafer Lab (AID 2284083; active means hit-call score of the fitted dose curve at least 0.9, where 1 is the maximum;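 further: resazurin reduction fluorescence as viability of cultured neurons; twelve days of exposure from plating with re-dosing on DIV 5 and 9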)
# In short: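 Rat cortical primary cultures, 1.5 x 10^5 cells/well on MEA; continuous compound exposure over 12 days of network development, re-dosed with full medium change DIV 5 and 9. Alamar Blue fluorescence; loss of signal = cytotoxicity vs DMSO baseline.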
# [18] = UKN2_HCS_IMR90_neural_migration: University of Konstanz (UKN) Leist Lab Neural Crest Cell Migration Assay in human induced IMR90 Pluripotent Stem Cells (UKN2) (AID 2284204); settings: actives raise or lower the signal
# In short: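 iPSC-derived IMR90 neural crest cells on PLO/laminin/fibronectin were seeded around silicone stoppers; after stopper removal, migration in N2-S medium with EGF and FGF ran 24 h before 24 h chemical exposure. Calcein-AM/Hoechst high-content imaging; bidirectional fit versus DMSO.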
# [19] = UKN4_HCS_LUHMES_neurite_outgrowth: University of Konstanz (UKN) Leist Lab Neurite Outgrowth Assay in human LUHMES cells (UKN4) (AID 2284206); settings: actives raise or lower the signal
# In short: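 Day 0 switch to differentiation medium; day 2 replate (30000 cells/well) without cAMP and GDNF; compounds added 30 min–2 h later. At 23.5 h, 30 min calcein-AM/H-33342 live stain, then imaging.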
# [20] = UKN4_HCS_LUHMES_cell_viability: Viability Assessment in the University of Konstanz (UKN) Leist Lab Neurite Outgrowth Assay in human LUHMES cells (UKN4) (AID 2284232)
# In short: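 Fluorescence intensity from high-content imaging of Hoechst H-33342/calcein-AM-stained cells served as the viability read-out. Human LUHMES precursors were differentiated 2 days, replated and treated 24 h; curves were fitted bidirectionally against DMSO.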
# [21] = UKN2_HCS_IMR90_cell_viability: Viability Assessment in the University of Konstanz (UKN) Leist Lab Neural Crest Cell Migration Assay in human induced IMR90 Pluripotent Stem Cells (UKN2) (AID 2284233);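 further: viability of neural crest cells differentiated from IMR90 iPSC measured by calcein-AM fluorescence imaging; cells exposed to compound for 24 h after a 24 h migration phase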
# In short: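 iPSC-derived (IMR90) neural crest cells seeded around silicone stoppers on PLO/laminin/fibronectin; after 24 h migration in N2-S with EGF/FGF, chemical added for 24 h. Calcein-AM/Hoechst stained 30 min, high-content imaged; bidirectional fit versus DMSO.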
smiles,measurement,setting,value
Brc1cc(Br)c(Oc2cc(Br)c(Br)cc2Br)cc1Br,outcome,[1],inactive
same,outcome,[2],inactive
same,outcome,[3],inactive
same,outcome,[4],inactive
same,outcome,[5],inactive
same,outcome,[6],inactive
same,outcome,[7],inactive
same,outcome,[8],inactive
same,outcome,[9],inactive
same,outcome,[10],inactive
same,outcome,[11],inactive
same,outcome,[12],inactive
same,outcome,[13],inactive
same,outcome,[14],inactive
same,AC50,[15],7.47 µM (active)
same,outcome,[16],inactive
same,outcome,[17],inactive
same,outcome,[18],inactive
same,outcome,[19],inactive
same,outcome,[20],inactive
same,outcome,[21],inactive
